Shown are actives, neighbours in structure and some others; about 2.8% of the full set was active somewhere.
POLK inh: blocks human DNA polymerase kappa activity. purified Pol kappa, fluorescent DNA synthesis assay, 10 min. Q9UBT6. Potency, µM (highest dose often 107 µM), most hits filed as inhibitors. 0.53% of 400,000 active
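Kinetic fluorescence screen: compound preincubated 15 min RT with 10 nM enzyme; 50 nM substrate (final) initiates; reads at 0/10 min.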
WRN inhibitor: inhibitors of human WRN helicase; 0.46% of 360,000 active; AID 651768; Q14191; WRN helicase unwinding, fluorescent forked duplex, kinetic; Potency, µM (top dose mostly 114 µM), hits mostly inhibitors; also: nearly all actives have a fitted effect of over 55% in size
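WRN at 20 nM final preincubated with compound 15 min at room temperature; reaction started with 100 nM fluorophore/quencher forked duplex oligonucleotide and 2 mM ATP final. Unwinding followed kinetically by red fluorescence (ex 525, em 598 nm).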
Pol eta inh: inhibitors of human DNA polymerase eta; Q9Y253; recombinant Pol eta, fluorescent DNA replication assay; 1.2% of 390,000 active; Potency, µM (series often up to 114 µM), most hits filed as inhibitors
Target sequence (Q9Y253 whole entry, looked up): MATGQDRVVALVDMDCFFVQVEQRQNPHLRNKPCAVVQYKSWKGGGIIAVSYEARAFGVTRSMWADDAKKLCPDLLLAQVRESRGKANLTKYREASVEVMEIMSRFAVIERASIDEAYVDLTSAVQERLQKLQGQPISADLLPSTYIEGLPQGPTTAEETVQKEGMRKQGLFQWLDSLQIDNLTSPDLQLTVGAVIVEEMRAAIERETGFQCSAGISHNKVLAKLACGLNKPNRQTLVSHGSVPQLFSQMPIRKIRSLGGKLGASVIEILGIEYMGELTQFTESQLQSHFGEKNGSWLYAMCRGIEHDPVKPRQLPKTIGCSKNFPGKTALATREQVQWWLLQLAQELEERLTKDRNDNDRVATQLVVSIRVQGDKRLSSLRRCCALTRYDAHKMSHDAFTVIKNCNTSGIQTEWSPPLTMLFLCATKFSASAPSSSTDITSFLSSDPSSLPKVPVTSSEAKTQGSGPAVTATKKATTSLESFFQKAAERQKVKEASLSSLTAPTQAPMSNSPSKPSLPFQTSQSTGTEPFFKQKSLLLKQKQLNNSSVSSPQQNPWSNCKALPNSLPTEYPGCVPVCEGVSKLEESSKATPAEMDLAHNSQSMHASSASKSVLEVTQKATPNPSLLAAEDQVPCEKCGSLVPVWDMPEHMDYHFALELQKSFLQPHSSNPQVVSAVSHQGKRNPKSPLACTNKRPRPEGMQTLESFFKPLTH
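Fluorescent replication assay: 50 nM final substrate added after a 15 min room-temperature compound preincubation with 10 nM enzyme. Signal taken at 0 min and again at 10 min.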
POLB inh: inhibitors of human DNA polymerase beta; AID 485314; Potency, µM (series often up to 114 µM), hits mostly inhibitors; Pol beta primer extension/strand displacement, fluorescence kinetic; 1.3% of 340,000 active
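Homogeneous kinetic assay of primer extension and strand displacement by 10 nM Pol beta, preincubated 15 min at room temperature with compound before 50 nM substrate (final) was added. Read at 0 and 10 min; four-parameter Hill fit.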
Pol iota inh: inhibitors of human DNA polymerase iota. Q9UNA4. Pol iota fluorescent replication assay, 10 min. Potency, µM (titrated, usually from 115 µM), usual class: inhibitors. 1% of 390,000 active. AID 588590
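Pol iota at 10 nM preincubated 15 min with compounds at room temperature; reaction started with fluorescent substrate, 50 nM final. Fluorescence read kinetically at 0 and 10 min; buffer-only wells as negative control.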
PI5P4K alpha inh: inhibitors of human PI5P4K alpha | 1.2% of 330,000 active | AID 652105 | PI5P4Kalpha enzyme, ADP-Glo luminescence, 60 min; hits give low values | P48426 | max response, %; active = max response of -50% or lower; inconclusive = between -30% and -50%; inactive = -30% or higher; also: value at the top dose of about 77 µM
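PI5P4Kalpha ADP-Glo assay; 5 microM ATP final; 60 min RT reaction; HEPES pH 7.4/EGTA/CHAPS, 5% DMSO; controls lacking substrate or enzyme; luminescent end-point.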
Hits are given with their value; [ ] = dose if it differs, or a comment. Unless noted, calls follow the shape of the dose curve; as a rule, active = well fitted curve in the direction sought with a large enough effect; inconclusive = small, poorly fitted or top-dose-only effect, or another doubt; inactive = no such curve, though single readings can be large; an effect the other way counts as inactive or inconclusive.

How did Cc1[nH]c(=O)nc(SCc2ccc(Cl)c(Cl)c2)c1C#N do in these assays?
POLK inh: inactive; WRN inhibitor: inactive; Pol eta inh: inactive; POLB inh: inactive; Pol iota inh: inactive; PI5P4K alpha inh: inactive

How did C=C1C(=O)O[C@@H]2C[C@@H](C)[C@@H]3C=CC(=O)[C@@]3(C)[C@@H](OC(C)=O)[C@H]12 do in these assays?
POLK inh: inactive; WRN inhibitor: inactive[11.6 µM]; Pol eta inh: 45µM; POLB inh: inactive; Pol iota inh: inconclusive; PI5P4K alpha inh: inactive

Results for O=C(O)CCN1C(=O)/C(=C\c2ccc(OCc3ccccc3)c(OCc3ccccc3)c2)SC1=S ?
POLK inh: inactive; WRN inhibitor: inactive; Pol eta inh: inconclusive; POLB inh: inactive; Pol iota inh: inactive; PI5P4K alpha inh: inactive

What do the screens show for `O=C(CNC(=O)c1ccc(F)cc1)N/N=C/c1ccc(O)c([N+](=O)[O-])c1`?
POLK inh: inactive; WRN inhibitor: inactive; Pol eta inh: inconclusive; POLB inh: inactive; Pol iota inh: inactive; PI5P4K alpha inh: -65

Results for Cc1nc2ccc([N+](=O)[O-])cc2c(=O)n1Cc1cccc(Br)c1 ?
POLK inh: inactive; WRN inhibitor: inactive; Pol eta inh: inactive; POLB inh: 79µM; Pol iota inh: inactive; PI5P4K alpha inh: inactive

What do the screens show for `Cc1cnc(NC(=O)C2COc3ccccc3O2)s1` (stereo unspecified)?
POLK inh: inconclusive; WRN inhibitor: inactive; Pol eta inh: inconclusive; POLB inh: 50µM; Pol iota inh: inconclusive; PI5P4K alpha inh: inconclusive

How did CN(C)c1ccc(/C=C/c2ncnc3ccccc23)cc1 do in these assays?
POLK inh: inconclusive; Pol iota inh: 39.8µM

How did CNc1ccc(Br)cc(C(=O)/C=C/c2ccc(Cl)cc2Cl)c1=O do in these assays?
POLK inh: inactive; WRN inhibitor: inactive[11.6 µM]; Pol eta inh: 50µM; POLB inh: 32µM; Pol iota inh: inconclusive; PI5P4K alpha inh: inactive

Results for Cc1ccccc1Nc1nn2c(=O)c3ccc(C(=O)NCc4cccs4)cc3nc2s1 ?
POLK inh: inactive; Pol eta inh: inconclusive; POLB inh: 20µM; Pol iota inh: 79.4µM

What do the screens show for `COC(=O)c1ccc2c(c1)SC1=C(CCCC1=O)N2`?
POLK inh: inactive; WRN inhibitor: 79µM; Pol eta inh: inactive; POLB inh: inactive; Pol iota inh: inactive; PI5P4K alpha inh: inactive

How did COc1ccccc1CCC(=O)Nc1ccc(S(=O)(=O)Nc2cc(C)nc(C)n2)cc1 do in these assays?
POLK inh: inactive; WRN inhibitor: inactive; Pol eta inh: inactive; Pol iota inh: inactive; PI5P4K alpha inh: inactive

Results for COc1cc(OC)cc(C(=O)O/N=C(\N)c2ccccn2)c1 ?
POLK inh: inactive; WRN inhibitor: inactive; Pol eta inh: inactive; POLB inh: inactive; Pol iota inh: inactive; PI5P4K alpha inh: inactive

What do the screens show for `Cc1cc(Oc2ccccc2)nc(C#N)n1`?
POLK inh: inactive; Pol iota inh: inconclusive

Results for CCC(NC(C)C)C(O)c1ccc(O)c(O)c1 (stereo unspecified) ?
POLK inh: inactive; Pol eta inh: inactive; POLB inh: inactive; Pol iota inh: inconclusive; PI5P4K alpha inh: inactive

Results for CC1(C)S[C@@H]2[C@H](NC(=O)COc3ccccc3)C(=O)N2[C@@H]1C(=O)OCc1cccc2cccnc12 ?
POLK inh: inactive; Pol iota inh: inactive

How did COc1ccc2c(c1)c(=O)c(C(=O)c1ccc(F)cc1)cn2CC(=O)Nc1ccc2c(c1)OCCO2 do in these assays?
POLK inh: inactive; Pol eta inh: inactive; POLB inh: inactive; Pol iota inh: inactive

How did Cc1oc(/N=C/c2ccccc2)c(C#N)c1C do in these assays?
POLK inh: inactive; WRN inhibitor: inactive; Pol eta inh: inactive; POLB inh: inactive; Pol iota inh: inactive; PI5P4K alpha inh: inactive

Results for O=C(Nc1nc2ccc(F)cc2s1)c1nc(S(=O)(=O)Cc2ccccc2)ncc1Cl ?
POLK inh: inactive; Pol eta inh: inactive; POLB inh: inactive; Pol iota inh: inactive

How did Cc1cc(OC(=O)c2cccc(Br)c2)c([N+](=O)[O-])c(=O)[nH]1 do in these assays?
POLK inh: inactive; WRN inhibitor: inactive; Pol eta inh: inactive; POLB inh: inactive; Pol iota inh: inconclusive; PI5P4K alpha inh: inactive

How did CSc1ccc(/C=N/NC(=O)CN2CCN(Cc3ccccc3Cl)CC2)cc1 do in these assays?
POLK inh: inactive; WRN inhibitor: inactive; Pol eta inh: inactive; POLB inh: 0.2µM; Pol iota inh: inactive; PI5P4K alpha inh: inactive

How did O=c1c2ccccc2nc2n1CCC2 do in these assays?
POLK inh: inactive; WRN inhibitor: 22.4µM; Pol eta inh: inconclusive; POLB inh: inactive; Pol iota inh: 50.1µM; PI5P4K alpha inh: inactive

What do the screens show for `C/C(=N\NC(=O)c1cc2ccccc2cc1O)c1ccc(C)o1`?
POLK inh: inactive; WRN inhibitor: inactive; Pol eta inh: inactive; POLB inh: 79µM; Pol iota inh: inconclusive; PI5P4K alpha inh: -61

How did O=C(CSc1nnnn1-c1ccccc1)Nc1ncc(Cc2ccccc2Cl)s1 do in these assays?
POLK inh: inactive; WRN inhibitor: inactive; Pol eta inh: inactive; POLB inh: inactive; Pol iota inh: inactive; PI5P4K alpha inh: inactive

How did CN1C(=O)/C(=C/c2ccc(OCc3ccc(C(=O)O)cc3)c(Cl)c2)NC1=S do in these assays?
POLK inh: inactive; WRN inhibitor: inconclusive; Pol eta inh: inconclusive; POLB inh: 35µM; Pol iota inh: inactive; PI5P4K alpha inh: inactive

What do the screens show for `COc1cc(/C=C(\C#N)C(=O)c2c[nH]c3ccccc23)cc(OC)c1O`?
POLK inh: inactive; WRN inhibitor: inconclusive; Pol eta inh: inconclusive; POLB inh: inconclusive; Pol iota inh: inactive; PI5P4K alpha inh: -75

How did CSC1=C(C#N)C(=O)NC(c2ccc(Cl)cc2)S1 (stereo unspecified) do in these assays?
POLK inh: inactive; WRN inhibitor: inactive[11.6 µM]; Pol eta inh: 79µM; POLB inh: inactive; Pol iota inh: inactive; PI5P4K alpha inh: inactive

Results for COc1cc(C=C2NC(=O)NC2=O)ccc1O ?
WRN inhibitor: inactive; Pol eta inh: inactive; PI5P4K alpha inh: inconclusive

How did CCNC(=O)C1(C)CCN(C(=O)c2ccc3c(c2)OCO3)C1 (stereo unspecified) do in these assays?
WRN inhibitor: inactive; PI5P4K alpha inh: inactive

How did C/C(=N\NC(=O)Cc1cc(=O)[nH][nH]1)c1cccc([N+](=O)[O-])c1 do in these assays?
POLK inh: inactive; WRN inhibitor: inactive; Pol eta inh: inactive; POLB inh: inactive; Pol iota inh: 7.1µM; PI5P4K alpha inh: inactive

What do the screens show for `COc1ccc(CCN2C(=O)CC(Cc3ccc(C)cc3)C2=O)cc1OC` (stereo unspecified)?
POLK inh: inactive; WRN inhibitor: inconclusive; Pol eta inh: inactive; POLB inh: inactive; Pol iota inh: inactive; PI5P4K alpha inh: -69

From PubChem BioAssay
